Several values for one entry are separate records, joined by “and”; a condition that tells them apart may be missing. Identical values can stand only once. Results filed as inconclusive are left out. A call without a number means that no potency is given here. Activity calls are given as the source filed them. Calls come from the whole dose curve; as a rule, active = well fitted curve in the direction sought with a large enough effect; inconclusive = small, poorly fitted or top-dose-only effect, or another doubt; inactive = no such curve, though single readings can be large; an effect the other way counts as inactive or inconclusive.
Assays:
[1] = qHTS for Inhibitors of Ubiquitin-specific Protease USP2a Using CHOP2 as the Reporter: K633 Counterscreen (AID 652168); note: series mostly up to about 57 µM
Outline: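 Cell-free interference counterscreen without USP2a: compounds pinned into enzyme-free buffer (20 mM Tris pH 8, 2 mM beta-mercaptoethanol, 0.05% Chaps), then DiUb K48-4IQF substrate added (100 nM stock); fluorescence read kinetically, Ex 525/Em 598.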

[2] = qHTS for Inhibitors of Ubiquitin-specific Protease USP2a Using CHOP2 as the Reporter: Cytotox Assay (AID 652170); note: nearly all actives have a fitted effect of over 70% in size; note: potency is the fitted concentration of half-maximal effect
Outline: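 HCT116 human colon cancer cells, 600 per well in DMEM with 10% FBS, exposed to compounds for 72 hr at 37 deg C. ATP measured by CellTiter-Glo luminescence, normalized to DMSO cells and no-cell background.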

[3] = target: Calcium and integrin-binding protein 1 (Homo sapiens) (UniProt Q99828); assay: Primary qHTS for Identification of Calcium Integrin Binding Protein 1 (CIB1) Competitor (AID 1508620);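 note: GST tagged CIB1 binding a fluorescein labelled alphaIIb integrin peptide tracer; top concentration of the series differs between compounds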
Calcium and integrin-binding protein 1 (Homo sapiens), sequence (Q99828 whole entry, looked up): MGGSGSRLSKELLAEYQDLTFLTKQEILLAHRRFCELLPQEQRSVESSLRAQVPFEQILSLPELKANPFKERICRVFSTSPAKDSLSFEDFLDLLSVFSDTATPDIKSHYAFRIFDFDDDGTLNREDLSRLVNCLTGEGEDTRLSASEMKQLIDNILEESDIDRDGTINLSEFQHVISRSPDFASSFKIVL
Outline: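 Fluorescence polarization competition: GST-tagged CIB1 (1 uM final) preincubated with compound 15 min at room temperature, then FITC-labelled alphaIIb peptide (100 nM final) added. After 15 min at room temperature, polarization read at Ex 480/Em 540.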

[4] = target: Ubiquitin carboxyl-terminal hydrolase 2 (Homo sapiens) (UniProt O75604); assay: qHTS for Inhibitors of Ubiquitin-specific Protease USP2a Using CHOP2 as the Reporter: K484 Substrate (AID 652173);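 note: cleavage of internally quenched K48 di-ubiquitin substrate measured as rising fluorescence over time; nearly all actives have a fitted effect of over 70% in size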; note: potency is the fitted concentration of half-maximal effect
Ubiquitin carboxyl-terminal hydrolase 2 (Homo sapiens), sequence (O75604 whole entry, looked up): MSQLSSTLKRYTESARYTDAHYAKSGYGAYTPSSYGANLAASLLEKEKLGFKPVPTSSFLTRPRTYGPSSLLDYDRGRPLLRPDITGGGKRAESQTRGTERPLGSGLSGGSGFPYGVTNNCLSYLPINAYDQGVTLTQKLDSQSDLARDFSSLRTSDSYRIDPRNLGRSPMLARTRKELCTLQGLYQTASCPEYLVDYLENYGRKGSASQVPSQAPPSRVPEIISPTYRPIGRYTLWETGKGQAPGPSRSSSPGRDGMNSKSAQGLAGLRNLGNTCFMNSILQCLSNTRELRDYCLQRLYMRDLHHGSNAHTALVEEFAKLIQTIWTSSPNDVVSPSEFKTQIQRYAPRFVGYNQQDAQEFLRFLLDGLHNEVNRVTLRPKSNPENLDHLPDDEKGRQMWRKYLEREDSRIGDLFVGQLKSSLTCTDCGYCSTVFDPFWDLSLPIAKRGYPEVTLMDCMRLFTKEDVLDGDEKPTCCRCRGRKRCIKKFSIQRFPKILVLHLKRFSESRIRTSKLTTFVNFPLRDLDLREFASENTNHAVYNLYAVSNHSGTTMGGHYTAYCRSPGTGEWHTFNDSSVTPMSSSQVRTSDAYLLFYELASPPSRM
Outline: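 USP2 (dispensed at 5 nM) was pinned with compounds, then DiUb K48 internally quenched fluorescent substrate (dispensed at 100 nM) was added. The buffer was 20 mM Tris pH 8, 2 mM beta-mercaptoethanol and 0.05% CHAPS. Cleavage was read kinetically as rising fluorescence, Ex 525/Em 598.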

Structure (SMILES)	outcome [1]	Potency [2]	Potency [3]	Potency [4]
O=C(Nc1ccc(S(=O)(=O)Nc2nccs2)cc1)C1CC(OCc2ccccc2)C1 (configuration not stated)	inactive	inactive	inactive	–
COC(=O)c1ccc(NC(=O)c2cc(-c3ccc(C)c(C)c3)nc3ccccc23)cc1	inactive	inactive	inactive	19.3 µM (active)
O=C(Nc1ccc(S(=O)(=O)Nc2nccs2)cc1)c1ccnc(-c2ccccc2)c1	inactive	–	inactive	13.7 µM (active)
Cc1noc(C)c1S(=O)(=O)Nc1cnccc1C(=O)Nc1nc(-c2ccccc2)cs1	inactive	inactive	inactive	6.85 µM (active)
O=C(Nc1nc(-c2ccccc2)cs1)c1ccccc1-n1cnnn1	–	inactive	inactive	–
Cc1ccc(-c2cc(C(=O)O)c3cccc(C)c3n2)cc1C	–	inactive	inactive	inactive
Cc1ccc(S(=O)(=O)Nc2ccccc2C(=O)Nc2nccs2)cc1	inactive	–	inactive	24.3 µM (active)
COc1ccc(NC(=O)c2cc(-c3ccc(C)c(C)c3)nc3ccccc23)cc1	–	inactive	inactive	–
Cc1ccc([S+](=O)([O-])n2cc(-c3ccc(-c4ccccc4)cc3)c3ccccc32)cc1	inactive	inactive	inactive	inactive
CC(C)(C)C1CCC(C(=O)Nc2ccc(S(=O)(=O)Nc3nccs3)cc2)CC1 (configuration not stated)	–	inactive	inactive	10.9 µM (active)
O=C(Nc1nc(-c2ccccc2)cs1)c1ccccc1S(=O)(=O)Nc1nccs1	inactive	–	inactive	12.2 µM (active)
CCS(=O)(=O)N1CCC(C(=O)Nc2ccc(S(=O)(=O)Nc3nccs3)cc2)CC1	–	inactive	inactive	–
Cc1ccc(S(=O)(=O)Nc2ccccc2C(=O)Nc2nc(-c3ccccc3)cs2)cc1	inactive	–	inactive	1.72 µM (active) and 1.93 µM (active)
CCCCC(=O)N1CCC(C(=O)Nc2ccc([S+](=O)([O-])Nc3nccs3)cc2)CC1	inactive	inactive	inactive	inactive
Cc1ccc(S(=O)(=O)Nc2cc(F)c(F)cc2C(=O)Nc2nc(-c3ccccc3)cs2)cc1	inactive	–	inactive	0.863 µM (active)
Cc1cccc(NC(=O)c2cc(-c3ccc(C)c(C)c3)nc3ccccc23)c1	inactive	inactive	inactive	inactive
CCCCCC1CCC(C(=O)Nc2ccc(S(=O)(=O)Nc3nccs3)cc2)CC1 (configuration not stated)	inactive	inactive	inactive	4.32 µM (active) and 3.85 µM (active)
COc1cc(NS(=O)(=O)c2ccc(C)cc2)c(C(=O)Nc2nc(-c3ccccc3)cs2)cc1OC	inactive	–	inactive	2.17 µM (active)
CC(=O)Nc1ccc(S(=O)(=O)Nc2nccs2)cc1	inactive	–	inactive	inactive
Cc1ccc(S(=O)(=O)Nc2ccncc2C(=O)Nc2nc(-c3ccccc3)cs2)cc1	inactive	–	inactive	4.85 µM (active)

Structure (SMILES)	outcome [1]	Potency [2]	Potency [3]	Potency [4]
O=C(Nc1nc(-c2ccccc2)cs1)c1ccncc1NS(=O)(=O)c1ccc(N2CCCC2=O)cc1	inactive	–	inactive	15.3 µM (active)
COc1ccc(OC)c(C(=O)Nc2nc(-c3ccccc3)cs2)c1	–	inactive	inactive	7.69 µM (active)
Clc1nc(CN2CCOCC2)nc2sc3c(c12)CCC3	inactive	–	inactive	inactive
COc1cc(C(=O)Nc2nc(-c3ccccc3)cs2)ccc1NS(=O)(=O)c1ccc(C)cc1	–	inactive	inactive	2.73 µM (active)
Cc1ccc(-c2cc(C(=O)Nc3ccccn3)c3ccccc3n2)cc1C	–	inactive	inactive	–
Cc1ccc(S(=O)(=O)Nc2cnccc2C(=O)Nc2nc(C3CCC3)cs2)cc1	inactive	–	inactive	17.2 µM (active)
Cc1ccc(-c2cc(C(=O)Nc3ccc(C(=O)O)cc3)c3ccccc3n2)cc1C	inactive	–	inactive	21.7 µM (active)
Cc1ccc(S(=O)(=O)Nc2cnccc2C(=O)Nc2ccc(N3CCOCC3)cc2)cc1	–	inactive	inactive	–
Cc1ccc(S(=O)(=O)Nc2ccccc2C(=O)Nc2nc(-c3ccc(Cl)cc3)cs2)cc1	inactive	–	inactive	1.93 µM (active)
O=C(Nc1nc(-c2ccccc2)cs1)c1cccc(NS(=O)(=O)c2nccs2)c1	inactive	inactive	inactive	17.2 µM (active)
COc1ccc(-c2csc(NC(=O)c3ccccc3NS(=O)(=O)c3ccc(C)cc3)n2)cc1	inactive	–	inactive	2.73 µM (active)
Cc1ccc(-c2cc(C(=O)NCC[S+](=O)([O-])O)c3ccccc3n2)cc1C	inactive	inactive	inactive	inactive
O=C(Nc1nc(-c2ccccc2)cs1)c1ccncc1NS(=O)(=O)c1cccnc1	inactive	inactive	inactive	2.73 µM (active)
O=C(Nc1ccc([S+](=O)([O-])Nc2nccs2)cc1)C1CCNCC1	inactive	–	inactive	inactive
Cc1ccc(-c2cc(C(=O)Nc3cccc4ccccc34)c3ccccc3n2)cc1C	–	inactive	inactive	17.2 µM (active)
Cc1ccc(S(=O)(=O)Nc2cc(Br)ccc2C(=O)Nc2nc(-c3ccccc3)cs2)cc1	inactive	–	inactive	1.09 µM (active)
Cc1ccc(S(=O)(=O)Nc2cc(C(=O)Nc3nc(-c4ccccc4)cs3)ccc2Cl)cc1	–	inactive	inactive	2.17 µM (active)
Cc1ccc(-c2cc(C(=O)Nc3ccccc3)c3ccccc3n2)cc1C	inactive	–	inactive	24.3 µM (active)
Cc1ccc(S(=O)(=O)Nc2cnccc2C(=O)Nc2ccc(S(=O)(=O)Nc3nccs3)cc2)cc1	inactive	inactive	inactive	19.3 µM (active)
Cc1ccc(S(=O)(=O)Nc2cnccc2C(=O)Nc2ccncc2)cc1	inactive	–	inactive	inactive

Structure (SMILES)	outcome [1]	Potency [2]	Potency [3]	Potency [4]
CCCCc1ccc(C(=O)Nc2ccc(S(=O)(=O)Nc3nccs3)cc2)cc1	inactive	inactive	inactive	10.9 µM (active)
Cc1ccc(S(=O)(=O)n2cc(C(=O)Nc3ccc(-c4ccccc4)cc3)c3ccccc32)cc1	inactive	inactive	inactive	21.7 µM (active)
Cc1ccc(-c2cc(C(=O)N(C)c3ccccc3)c3ccccc3n2)cc1C	–	inactive	inactive	21.7 µM (active)
COc1ccccc1NC(=O)c1cc(-c2ccc(C)c(C)c2)nc2ccccc12	–	inactive	inactive	10.9 µM (active)
O=c1[nH]c(CN2CCOCC2)nc2sc3c(c12)CCC3	–	inactive	inactive	inactive
Cc1ccc(S(=O)(=O)Nc2cccc(C(=O)Nc3nc(-c4ccccc4)cs3)c2Cl)cc1	–	11.8 µM (active)	inactive	3.43 µM (active)
Cc1ccc(-c2cc(C(=O)N3CC[S+](=O)([O-])CC3)c3ccccc3n2)cc1C	–	inactive	inactive	inactive
COc1cccc(NS(=O)(=O)c2ccc(C)cc2)c1C(=O)Nc1nc(-c2ccccc2)cs1	–	inactive	inactive	4.32 µM (active)
O=C(Cc1ccccc1)Nc1ccc(S(=O)(=O)Nc2nccs2)cc1	–	inactive	inactive	inactive
Cc1ccc(S(=O)(=O)n2cc(C(=O)Nc3nc(-c4ccccc4)cs3)c3ccccc32)cc1	–	inactive	inactive	6.11 µM (active)
CCOC(=O)C1CCC(C(=O)Nc2ccc([S+](=O)([O-])Nc3nccs3)cc2)CC1 (configuration not stated)	–	inactive	inactive	inactive
COc1ccc(NS(=O)(=O)c2ccc(C)cc2)cc1C(=O)Nc1nc(-c2ccccc2)cs1	–	inactive	inactive	3.43 µM (active)
CCC1CCC(C(=O)Nc2ccc(S(=O)(=O)Nc3nccs3)cc2)CC1 (configuration not stated)	–	inactive	inactive	27.3 µM (active)
Cc1ccc(-c2cc(C(=O)Nc3ncco3)c3ccccc3n2)cc1C	–	1.32 µM (active)	inactive	3.06 µM (active)
Cc1ccc(-c2cc(C(=O)N3CCCCC3)c3ccccc3n2)cc1C	–	inactive	inactive	24.3 µM (active)
Cc1ccc(S(=O)(=O)Nc2ccc(F)cc2C(=O)Nc2nc(-c3ccccc3)cs2)cc1	–	14.8 µM (active)	inactive	1.93 µM (active)
Cc1ccc(S(=O)(=O)Nc2cnccc2C(=O)Nc2nc(-c3ccc(-c4ccccc4)cc3)cs2)cc1	–	20.9 µM (active)	inactive	2.17 µM (active)
O=C1CC(c2ccccc2)Cc2[nH]c(=O)c(-c3nc(-c4ccc(F)cc4)cs3)cc21 (configuration not stated)	–	4.18 µM (active)	inactive	17.2 µM (active)
Cc1ccc(-c2cc(C(=O)Nc3ccc(S(=O)(=O)N(C)C)cc3)c3ccccc3n2)cc1C	–	inactive	inactive	4.32 µM (active)
O=C(O)c1cccc(S(=O)(=O)Nc2nccs2)c1	–	inactive	inactive	inactive

Reference: PubChem BioAssay (NCATS)
